From PubChem
BoNT A protease: blocks Botulinum neurotoxin A light chain protease; multiplex microsphere protease substrate cleavage, flow cytometry; inhibition, % at 10 µM; 360,000 compounds, 0.17% hits; AID 588499; note: plate controls were buffer without enzyme for full effect and enzyme alone for no effect
Anthrax LF inh2: blocks Bacillus anthracis lethal factor protease; multiplex microsphere protease cleavage assay, LF; inhibition, % at 10 µM; 360,000 compounds, 0.12% hits; AID 588501; note: plate controls were buffer without enzyme for full effect and enzyme alone for no effect
BoNT-F LC inh: BoNT F light chain protease inhibition | Multiplex microsphere protease cleavage assay, flow cytometry | inhibition, % at 10 µM | 360,000 compounds, 0.22% hits; in the data active = inhibition above about 35%, passing the limit was not always enough; inconclusive = no clear call, values can overlap the other calls; note: plate controls were buffer without enzyme for full effect and enzyme alone for no effect
TcdB GH inh: TcdB glycohydrolase inhibition. TcdB glycohydrolase enzymatic assay, plate reader. inhibition, % at 9.99 µM. 350,000 compounds, 0.24% hits; in the data active = inhibition above about 10%
Autofluor counter: compound fluorescence in toxin protease inhibitor counterscreen. compound autofluorescence counterscreen, microsphere flow cytometry; hits give high values. fluorescence intensity (test concentration not listed). 360,000 compounds, 3.1% hits. AID 624483; in the data active = fluorescence intensity above about 16000; inconclusive = no clear call, values can overlap the other calls
Starred values were filed as active, the others as inactive; ? = inconclusive; nt = not tested or not shown. This is one part of a sample in which hits are shown more often than they occur. Cut-off read from the data, not from the text of the source, unless noted: active = inhibition above about 30%; inconclusive = no clear call, values can overlap the other calls; inactive = below that.

SMILES	BoNT A protease	Anthrax LF inh2	BoNT-F LC inh	TcdB GH inh	Autofluor counter
O=C(NCCc1ccccc1)c1ccc(-n2cnnn2)cc1	?	-2	-5	0	16633*
C[C@@H]1CN([C@@H](C)CO)C(=O)c2cccc(NS(=O)(=O)c3ccc(Cl)cc3)c2O[C@@H]1CN(C)CC1CC1	nt	nt	nt	1	nt
COc1ccc(NC(=O)N(C)C[C@@H]2Oc3ccc(NS(=O)(=O)c4cccs4)cc3C(=O)N([C@H](C)CO)C[C@H]2C)cc1	nt	nt	nt	0	nt
C[C@@H](O)C#Cc1ccc([C@H]2[C@@H](CO)N3CCCCN(C(=O)c4ccc(F)cc4)C[C@H]23)cc1	nt	nt	nt	1	nt
O=C(C1CCCC1)N1CCCCN2[C@H](CO)[C@@H](c3ccc(-c4cccc(F)c4)cc3)[C@@H]2C1	nt	nt	nt	0	nt
COc1ccccc1CN1C[C@@H]2C[C@@H](c3ccc(C)cc3)N3CCC[C@@]23C1=O	-1	-1	1	-1	8339
COc1ccc(S(=O)(=O)Nc2cccc3c2O[C@H](CN(C)C(=O)NC2CCCCC2)[C@H](C)CN([C@H](C)CO)C3=O)cc1	nt	nt	nt	0	nt
O=S(=O)(CC(CN1CCCC1)N1CCCC1)c1ccc2ccccc2c1 (stereo unspecified)	3	-4	7	nt	26003*
CCc1nnc(NC(=O)c2ccc(-c3cc(C(F)(F)F)ccc3Cl)o2)s1	-1	-3	-9	nt	11257
C=CCc1ccc(O)c(-c2ccc(O)c(CC=C)c2)c1	-1	-11	3	11*	5005
O=C(N[C@@H]1CC[C@H](CC(=O)N2CCCCC2)O[C@H]1CO)c1ccc2c(c1)OCO2	nt	nt	nt	-1	nt
CCOC(=O)C1=C(C)NC(=O)C(C(N)=O)C12CCCC2 (stereo unspecified)	?	-3	-4	nt	23702*
COc1ccc(CCn2c(NN)nc3c2c(=O)[nH]c(=O)n3C)cc1	nt	nt	nt	-1	nt
COc1ccc(C(=O)NNC(=O)CSc2nnc(COc3ccccc3)n2C)cc1	0	-7	-2	nt	16210*
COc1ccc2c3c(n(C)c2c1)[C@H](CO)N(C(=O)c1cnccn1)CC31CN(C(=O)c2cnccn2)C1	nt	nt	nt	-1	nt
COc1ccccc1N1CCN(S(=O)(=O)c2ccc(Br)s2)CC1	2	-3	-2	nt	22653*
COCC(=O)N1C[C@@H](C)[C@H](OC)CN(C)C(=O)c2ccc(NC(=O)c3ccccc3)cc2OC[C@@H]1C	nt	nt	nt	-10	nt
O=c1nc(-c2ccccc2Cl)c2cc(F)ccc2[nH]1	-1	16	51*	1	4135
O=C(c1ccccc1)N1C[C@@H]2[C@H](c3ccccc31)[C@H](CO)N2C(=O)CN1CCOCC1	nt	nt	nt	-2	nt
CC(C)NC(=O)N1[C@@H]2c3cccc(=O)n3C[C@@H]2[C@@H](CO)[C@@H]1C(=O)N1CCc2ccccc2C1	nt	nt	nt	0	nt
Cn1c(C(O)c2ccccc2F)nc(Cl)c1Cl (stereo unspecified)	0	-2	0	nt	22133*
CCOC(=O)N1CCN(C(=O)/C(=C/c2ccc(OC)cc2)NC(=O)c2ccccc2)CC1	0	0	-13	nt	2819
O=C(CC(CC(=O)c1ccccc1)c1ccccc1)c1ccccc1	1	16	-18	4	3836
COCCn1c(=S)[nH]c2cc(C(=O)N3CCN(c4ccccc4OC)CC3)ccc2c1=O	?	1	-4	nt	22207*
CCc1nnc(NC(=O)CSc2nnc(-c3ccco3)n2C)s1	1	-4	1	-5	21882*
SMILES	BoNT A protease	Anthrax LF inh2	BoNT-F LC inh	TcdB GH inh	Autofluor counter
COc1ccc(C(=O)NCc2cccnc2)cc1S(=O)(=O)N1CCOCC1	?	1	-5	nt	21445*
Cc1ccc(S(=O)(=O)CCC(=O)OCc2nc(N)nc(Nc3ccccc3C)n2)cc1	0	4	-7	1	5567
CN1c2ccc(-c3ccccc3)cc2[C@@H]2[C@@H](CCN2C(=O)CN2CCOCC2)[C@@H]1CO	nt	nt	nt	12*	nt
COCC(=O)N(C)C[C@@H]1Oc2ncc(C#Cc3ccc(F)cc3)cc2C(=O)N([C@H](C)CO)C[C@@H]1C	nt	nt	nt	0	nt
O=C(c1cc(-c2cccs2)nc2ccccc12)N1CCN(S(=O)(=O)c2ccccc2)CC1	0	-3	3	nt	16484*
O=C(C[C@H]1C=C[C@@H](NC(=O)Nc2ccc(C(F)(F)F)cc2)[C@@H](CO)O1)NCc1ccccn1	nt	nt	nt	0	nt
O=C(CCC(=O)N1CCSc2ccccc21)Nc1cccc(F)c1	0	2	0	10*	4380
O=C(NCCN1CCN(c2ccccc2)CC1)c1cccc(Br)c1	0	-1	0	nt	23925*
CC1CCCN(C(=S)Nc2ccc(F)cc2)C1 (stereo unspecified)	0	-1	-2	12*	4386
CC(C)(C)C1CCc2onc(C(=O)Nc3cnn(Cc4ccc(F)cc4)c3)c2C1 (stereo unspecified)	4	-1	0	nt	18196*
Cc1cc(C)c2c(c1)-c1cc(C)nn1C(c1ccc3c(c1)OCO3)N2 (stereo unspecified)	?	0	-9	nt	24496*
O=S(=O)(Nc1ccc2cn[nH]c2c1)c1ccc(C(F)(F)F)cc1	-1	6	-9	2	3986
C(=N\n1cnnc1)/c1cccc(Oc2ccccc2)c1	1	-1	0	nt	22913*
